{"source": "PubChem BioAssay AID540325", "about": "(National Center for Advancing Translational Sciences (NCATS), 2011)", "note": "The other results are listed elsewhere or left out. Calls of active or inactive are those of the source.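 How the source made its calls: active means inhibition at 10 µM of 30% or more; inconclusive means no clear call, values can overlap the other calls; inactive means inhibition at 10 µM under 30%.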", "data": [{"molecular_target": "DNA polymerase beta (Homo sapiens) (UniProt P06746)", "assay": "Inhibitors of DNA Polymerase Beta: Hit Validation in Radiolabeled Extension Assay", "conditions": "radiolabeled primer extension gel assay, phosphorimager; at 10 µM; stronger effect = higher value", "source_text": "The base excision repair system in human cells is a target for therapeutic modulation of the response to irradiation treatment and DNA-damaging drugs. A key enzyme in this system is the bi-functional DNA polymerase known as DNA polymerase Beta (Pol Beta). […] Using an integrated approach involving discovery of small molecule probes for Pol Beta via HTS and medchem optimization in collaboration with the NIH Chemical Genomics Center, validation by crystallography and kinetics along with cell-based validation experiments, we will test the hypothesis that base excision repair can be strategically modulated in human cells by targeting Pol Beta. Thus, we anticipate the Pol Beta-specific probes emerging from this research will serve as starting points in the development of clinical agents for use in downregulation of DNA base excision repair during therapeutic interventions against cancer. This assay is an orthogonal follow-up assay that looks at radiolabeled primer extension and was carried out by the assay provider. NIH Chemical Genomics Center [NCGC] NIH Molecular Libraries Probe Centers Network [MLPCN] […]\nA primer oligonucleotide is 5'-32P end-labeled using T4 polynucleotide kinase and 32P-[ATP]. […] Percent extension of substrate to product is measured using standard, quantitative phosphoimager analysis.", "values": [{"molecule": "O=C(Nc1ccc(S(=O)(=O)Nc2nccs2)cc1)c1cc(-c2ccncc2)nc2ccccc12", "inhibition": "96.4% (active)"}]}]}
